# Results published in PMC11995724, “Antibiotic target discovery by integrated phenotypic and activity-based profiling of electrophilic fragments” (Cell chemical biology, 2025).
# Among all 3,200 compounds or so, about 75 (2%) showed an effect of 50% or more. For the sample, strong results were picked, then their nearest neighbours and some compounds at random.
# Tested on: T1, S. aureus MSSA476
# T1 construct: MSSA476
# Set-up: species or system S. aureus MSSA476 (TSB) or V. cholerae SAD30 (LB); 384-well bacterial growth screen at 25 uM, OD600 relative to DMSO control
# Conditions: relative growth, OD600, TSB; 25 µM; inhibitor
row,SMILES,% of control remaining [%]
1,"O=C(CCl)Nc1cccc(Oc2ccccc2)c1 [4-P19, 2-chloro-N-(3-phenoxyphenyl)acetamide]",90.7099
2,"Cc1ccc(C=C(C#N)C(=O)Nc2ccccc2C(=O)O)s1 [9-K08, 2-[2-cyano-3-(5-methylthiophen-2-yl)prop-2-enamido]benzoic acid]",38.0524
3,"N#Cc1c(NC(=O)CCl)oc(-c2cccs2)c1-c1cccs1 [6-I09, 2-chloro-N-[3-cyano-4,5-bis(thiophen-2-yl)furan-2-yl]acetamide]",37.9024
4,"C=CC(=O)N1CCN(Cc2cc(=O)n3ccsc3n2)CC1 [3-F22, 7-{[4-(prop-2-enoyl)piperazin-1-yl]methyl}-5H-[1,3]thiazolo[3,2-a]pyrimidin-5-one]",101.698
5,"O=C(CCl)N1N=C(c2cccs2)CC1c1cccs1 (centres unmarked) [4-O18, 1-[3,5-bis(thiophen-2-yl)-4,5-dihydro-1H-pyrazol-1-yl]-2-chloroethan-1-one]",105.193
6,"O=C(CCl)N(Cc1ccccc1)c1ccccc1 [4-G13, N-benzyl-2-chloro-N-phenylacetamide]",77.7513
7,"COc1ccccc1NC(=O)c1ccc(NC(=O)CCl)cc1 [4-O17, 4-(2-chloroacetamido)-N-(2-methoxyphenyl)benzamide]",92.2344
8,"COc1cccc(N2C(=O)C=CC2=O)c1 [10-K03, 1-(3-methoxyphenyl)-2,5-dihydro-1H-pyrrole-2,5-dione]",124.375
9,"CCOc1ccccc1NC(=O)C(C)Cl (centres unmarked) [6-M10, 2-chloro-N-(2-ethoxyphenyl)propanamide]",106.195
10,"O=C1C=CC(=O)N1c1ccc(OC(F)(F)F)cc1 [10-J19, 1-[4-(trifluoromethoxy)phenyl]-2,5-dihydro-1H-pyrrole-2,5-dione]",5.9375
11,"C=CC(=O)NCCc1nnc(C)s1 [3-G22, N-[2-(5-methyl-1,3,4-thiadiazol-2-yl)ethyl]prop-2-enamide]",111.45
12,"O=C1C=CC(=O)N1c1ccc(OC(F)F)cc1 [10-P11, 1-[4-(difluoromethoxy)phenyl]-2,5-dihydro-1H-pyrrole-2,5-dione]",110.313
13,"Cc1cc(C(=O)CCl)c(C)n1C(C)c1ccccc1 (stereo not drawn) [10-P17, 2-chloro-1-[2,5-dimethyl-1-(1-phenylethyl)-1H-pyrrol-3-yl]ethan-1-one]",101.563
14,"C=CC(=O)N1CCCCC1c1noc(C2CC2)n1 (centres unmarked) [3-K12, 1-[2-(5-cyclopropyl-1,2,4-oxadiazol-3-yl)piperidin-1-yl]prop-2-en-1-one]",93.3391
15,"CC(Cl)C(=O)Nc1ccc(Cl)cc1Cl (centres unmarked) [4-L17, 2-chloro-N-(2,4-dichlorophenyl)propanamide]",92.9967
16,"Cc1cc(C)cc(-c2cc(NC(=O)CCl)n(-c3ccccc3)n2)c1 [4-K04, 2-chloro-N-[3-(3,5-dimethylphenyl)-1-phenyl-1H-pyrazol-5-yl]acetamide]",80.4192
17,"COc1ccc(OC)c(-c2csc(NC(=O)CCl)n2)c1 [4-H12, 2-chloro-N-[4-(2,5-dimethoxyphenyl)-1,3-thiazol-2-yl]acetamide]",86.8985
18,"Cc1ccc(NC(=O)CN2CCN(C(=O)CCl)CC2)cc1.Cl [4-D16, 2-[4-(2-chloroacetyl)piperazin-1-yl]-N-(4-methylphenyl)acetamide hydrochloride]",131.872
19,"C=CC(=O)N1CCCC1c1nc(N(C)C)no1 (centres unmarked) [2-C21, 1-{2-[3-(dimethylamino)-1,2,4-oxadiazol-5-yl]pyrrolidin-1-yl}prop-2-en-1-one]",104.439
20,"O=C(CCl)c1cc2c3c(c1)CC(=O)N3CCC2 [10-G16, 6-(2-chloroacetyl)-1-azatricyclo[6.3.1.0,4,12]dodeca-4(12),5,7-trien-2-one]",130.938
21,"Cn1cccc1C(=O)CCl [10-B04, 2-chloro-1-(1-methyl-1H-pyrrol-2-yl)ethan-1-one]",122.188
22,"C=CC(=O)N1C[C@H](NC(C)=O)[C@@H](c2ccnn2C)C1 (racemic) [2-M16, rac-N-[(3R,4S)-4-(1-methyl-1H-pyrazol-5-yl)-1-(prop-2-enoyl)pyrrolidin-3-yl]acetamide]",90.5135
23,"O=C1CCc2cc(C(=O)CCl)ccc2N1 [10-M03, 6-(2-chloroacetyl)-1,2,3,4-tetrahydroquinolin-2-one]",83.125
24,"O=C(CCl)NCC(=O)Nc1ccc(F)c(F)c1 [4-L16, 2-chloro-N-{[(3,4-difluorophenyl)carbamoyl]methyl}acetamide]",109.004

row,SMILES,% of control remaining [%]
1,"C=CC(=O)NCc1nc(C2CC2)cs1 [2-A19, N-[(4-cyclopropyl-1,3-thiazol-2-yl)methyl]prop-2-enamide]",138.207
2,"CC(Cl)C(=O)NC(C)c1ccns1 (stereo not drawn) [6-P12, 2-chloro-N-[1-(1,2-thiazol-5-yl)ethyl]propanamide]",84.3415
3,"O=C(CCl)N(Cc1ccc(Cl)c([N+](=O)[O-])c1)c1ccccc1 [6-H06, 2-chloro-N-[(4-chloro-3-nitrophenyl)methyl]-N-phenylacetamide]",8.195
4,"Cc1cc(C(=O)CCl)c(C)n1CCc1ccccc1 [10-B18, 2-chloro-1-[2,5-dimethyl-1-(2-phenylethyl)-1H-pyrrol-3-yl]ethan-1-one]",102.188
5,"Cc1cc(C(=O)CCl)c(C)n1-c1ccc(OC(F)(F)F)cc1 [10-G04, 2-chloro-1-{2,5-dimethyl-1-[4-(trifluoromethoxy)phenyl]-1H-pyrrol-3-yl}ethan-1-one]",115.313
6,"N#CC(C(=O)CCl)=C1Nc2ccccc2S1 [10-J04, 4-chloro-2-(2,3-dihydro-1,3-benzothiazol-2-ylidene)-3-oxobutanenitrile]",43.75
7,"COc1cc(C)c(C=C(C#N)C(=O)Nc2ccc(C)cc2)cc1C(C)C [9-C04, 2-cyano-3-[4-methoxy-2-methyl-5-(propan-2-yl)phenyl]-N-(4-methylphenyl)prop-2-enamide]",99.176
8,"Cc1cc(C=C(C#N)C(=O)Nc2ccccc2)c(C)n1C1CC1 [8-E14, 2-cyano-3-(1-cyclopropyl-2,5-dimethyl-1H-pyrrol-3-yl)-N-phenylprop-2-enamide]",129.793
9,"Cc1cc(C)n(CCCNC(=O)C(C)Cl)n1 (centres unmarked) [7-O19, 2-chloro-N-[3-(3,5-dimethyl-1H-pyrazol-1-yl)propyl]propanamide]",98.2732
10,"CCOc1ccc(C(=O)CCl)cc1 [10-F12, 2-chloro-1-(4-ethoxyphenyl)ethan-1-one]",0.3125
11,"C=CC(=O)NCc1oc(CC)nc1C [3-P15, N-[(2-ethyl-4-methyl-1,3-oxazol-5-yl)methyl]prop-2-enamide]",86.7218
12,"CCOc1ccc(N2C(=O)C=CC2=O)cc1 [10-A14, 1-(4-ethoxyphenyl)-2,5-dihydro-1H-pyrrole-2,5-dione]",141.563
13,"Cc1cc(C(=O)CCl)c(C)n1-c1ccc(Cl)cc1 [10-H18, 2-chloro-1-[1-(4-chlorophenyl)-2,5-dimethyl-1H-pyrrol-3-yl]ethan-1-one]",-0.625
14,"O=C(CCl)c1ccc(Cl)c(Cl)c1 [10-L16, 2-chloro-1-(3,4-dichlorophenyl)ethan-1-one]",5
15,"CCCc1ccc(-c2csc(NC(=O)CCl)n2)cc1 [4-C09, 2-chloro-N-[4-(4-propylphenyl)-1,3-thiazol-2-yl]acetamide]",5.717
16,"N#CC(=Cc1cc(F)ccc1F)C(=O)Nc1cc(Cl)ccc1Cl [8-A12, 2-cyano-N-(2,5-dichlorophenyl)-3-(2,5-difluorophenyl)prop-2-enamide]",131.12
17,"CC(Cl)C(=O)Nc1ccc(NC(=O)c2cccs2)cc1 (centres unmarked) [6-G07, N-[4-(2-chloropropanamido)phenyl]thiophene-2-carboxamide]",112.683
18,"O=C(CCl)c1cscn1 [10-L08, 2-chloro-1-(1,3-thiazol-4-yl)ethan-1-one]",27.8125
19,"NC(=O)CCc1ccc(C(=O)CCl)cc1 [10-I03, 3-[4-(2-chloroacetyl)phenyl]propanamide]",108.125
20,"CC(Cl)C(=O)N(Cc1ccc(Cl)cc1)Cc1cnn(C)c1 (centres unmarked) [5-P17, 2-chloro-N-[(4-chlorophenyl)methyl]-N-[(1-methyl-1H-pyrazol-4-yl)methyl]propanamide]",95.4463
21,"C=CC(=O)NC(Cc1ccccc1)c1ccccn1 (stereo not drawn) [2-K14, N-[2-phenyl-1-(pyridin-2-yl)ethyl]prop-2-enamide]",109.312
22,"N#CCCSc1ccccc1NC(=O)CCl [6-N12, 2-chloro-N-{2-[(2-cyanoethyl)sulfanyl]phenyl}acetamide]",88.439
23,"C=CC(=O)N(C)Cc1cn(C)nc1C(C)C [3-F15, N-methyl-N-{[1-methyl-3-(propan-2-yl)-1H-pyrazol-4-yl]methyl}prop-2-enamide]",119.808
